Our source for the binding signal values is PMC7862700, “An all-to-all approach to the identification of sequence-specific readers for epigenetic DNA modifications on cytosine”.

Common to all, as to experiment: DAPPL (digital affinity profiling via proximity ligation, sequencing); 10 mM Tris-HCl pH 7.5, 50 mM NaCl, 1 mM DTT, 4% glycerol, room temperature, 30 min; GST-TFs on glutathione beads, 16-mer random dsDNA library, 0.1% formaldehyde crosslink after washing; high values mean tight binding
One assay concerns the target T1, FEV (Homo sapiens, UniProt Q99581 1-238).
T1 sequence: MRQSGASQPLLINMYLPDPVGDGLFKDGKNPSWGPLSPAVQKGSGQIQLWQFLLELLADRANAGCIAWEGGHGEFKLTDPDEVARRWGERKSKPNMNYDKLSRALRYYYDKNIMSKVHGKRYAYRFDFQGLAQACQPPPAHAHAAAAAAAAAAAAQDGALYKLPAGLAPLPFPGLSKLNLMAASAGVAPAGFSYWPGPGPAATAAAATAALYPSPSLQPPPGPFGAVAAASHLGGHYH
The conditions noted are these: protein: recombinant; tags: N-terminal GST; dsDNA, one strand shown. The method, boiled down: (§1)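 After expression in yeast as GST fusions, human transcription factors were bound to glutathione beads, DNA-barcoded and mixed with a tag-only sample. The pools were incubated with 200 nmole of a 16-mer random double-stranded DNA library in Tris/NaCl/DTT/glycerol buffer (30 min, room temperature), washed and crosslinked with 0.1% formaldehyde. Proximity ligation with BsaI/T4 ligase ran for 1 h at 37 °C, before PCR amplification and sequencing on an Illumina NextSeq500. Binding signal is a hexamer's read frequency for a factor divided by its frequency for the tag-only sample.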

The target of the next assay is ETV5 (Homo sapiens, UniProt P41161 1-510). The conditions noted are these: protein: recombinant; tags: N-terminal GST; dsDNA, one strand shown. The method, boiled down: as §1
The next assay concerns the target HSF1 (Homo sapiens, UniProt Q00613 1-529). The conditions noted are these: protein: recombinant; tags: N-terminal GST; chain copies: 3; dsDNA, one strand shown. The method, boiled down:
as §1

Another assay addresses T2, SPIC (Homo sapiens, UniProt Q8N5J4 1-248).
T2 sequence: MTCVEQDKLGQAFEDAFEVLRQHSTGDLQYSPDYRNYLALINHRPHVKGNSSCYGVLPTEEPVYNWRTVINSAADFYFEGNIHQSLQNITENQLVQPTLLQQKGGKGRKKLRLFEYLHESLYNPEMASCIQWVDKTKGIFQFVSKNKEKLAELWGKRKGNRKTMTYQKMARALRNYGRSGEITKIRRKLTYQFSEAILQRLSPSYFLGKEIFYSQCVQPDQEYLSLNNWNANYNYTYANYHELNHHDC
The conditions noted are these: protein: recombinant; tags: N-terminal GST; dsDNA, one strand shown. The procedure, abridged:
as §1

The target of another assay is ELF4 (Homo sapiens, UniProt Q99607 1-663). The conditions noted are these: protein: recombinant; tags: N-terminal GST; dsDNA, one strand shown. The procedure, abridged: as §1
Another assay addresses T3, ELK4 (Homo sapiens, UniProt P28324-2 1-405).
T3 sequence: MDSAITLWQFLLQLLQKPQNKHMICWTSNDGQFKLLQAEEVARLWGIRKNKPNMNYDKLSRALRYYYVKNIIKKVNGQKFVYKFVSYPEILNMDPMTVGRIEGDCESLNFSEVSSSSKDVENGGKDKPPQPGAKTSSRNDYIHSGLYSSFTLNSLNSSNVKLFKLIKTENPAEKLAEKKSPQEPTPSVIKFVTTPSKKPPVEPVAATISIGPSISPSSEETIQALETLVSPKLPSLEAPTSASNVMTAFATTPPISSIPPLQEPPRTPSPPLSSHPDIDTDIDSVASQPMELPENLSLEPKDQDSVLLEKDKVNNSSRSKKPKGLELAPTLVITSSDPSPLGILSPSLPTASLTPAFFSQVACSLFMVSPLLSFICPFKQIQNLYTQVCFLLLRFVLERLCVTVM
Conditions: protein: recombinant; tags: N-terminal GST; dsDNA, one strand shown. The method, boiled down: as §1

For the next assay, the target named is T4, ETV2 (Homo sapiens, UniProt O00321 1-342).
T4 sequence: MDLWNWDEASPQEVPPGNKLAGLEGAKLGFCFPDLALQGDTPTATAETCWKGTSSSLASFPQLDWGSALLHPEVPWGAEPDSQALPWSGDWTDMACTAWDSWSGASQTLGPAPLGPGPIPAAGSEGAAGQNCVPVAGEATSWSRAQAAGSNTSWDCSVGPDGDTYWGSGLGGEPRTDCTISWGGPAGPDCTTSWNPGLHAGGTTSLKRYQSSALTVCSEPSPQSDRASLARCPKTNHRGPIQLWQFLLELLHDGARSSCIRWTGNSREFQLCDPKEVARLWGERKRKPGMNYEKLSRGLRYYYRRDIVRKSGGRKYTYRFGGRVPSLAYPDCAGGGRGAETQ
Conditions: protein: recombinant; tags: N-terminal GST; dsDNA, one strand shown. The procedure, abridged: as §1

In another assay the target is T5, ELF3 (Homo sapiens, UniProt P78545 1-371).
T5 sequence: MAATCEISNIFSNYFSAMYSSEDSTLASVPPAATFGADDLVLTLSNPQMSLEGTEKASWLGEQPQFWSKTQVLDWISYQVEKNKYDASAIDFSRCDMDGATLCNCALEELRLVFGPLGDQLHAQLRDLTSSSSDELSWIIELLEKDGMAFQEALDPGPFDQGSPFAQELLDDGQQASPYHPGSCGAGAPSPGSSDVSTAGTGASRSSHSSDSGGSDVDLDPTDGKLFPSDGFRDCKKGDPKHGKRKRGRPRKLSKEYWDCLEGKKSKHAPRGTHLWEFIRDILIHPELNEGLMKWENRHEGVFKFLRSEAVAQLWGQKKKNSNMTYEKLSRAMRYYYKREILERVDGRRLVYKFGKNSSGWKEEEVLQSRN
Conditions: protein: recombinant; tags: N-terminal GST; dsDNA, one strand shown. The procedure, abridged: as §1

A further assay deals with CRX (Homo sapiens, UniProt O43186 1-299). The conditions noted are these: protein: recombinant; tags: N-terminal GST; dsDNA, one strand shown. The procedure, abridged:
as §1

The target of a further assay is ETV1 (Homo sapiens, UniProt P50549 1-477). The conditions noted are these: protein: recombinant; tags: N-terminal GST; dsDNA, one strand shown. The method, boiled down:
as §1

For the next assay, the target named is T6, ERF (Homo sapiens, UniProt P50548 1-548).
T6 sequence: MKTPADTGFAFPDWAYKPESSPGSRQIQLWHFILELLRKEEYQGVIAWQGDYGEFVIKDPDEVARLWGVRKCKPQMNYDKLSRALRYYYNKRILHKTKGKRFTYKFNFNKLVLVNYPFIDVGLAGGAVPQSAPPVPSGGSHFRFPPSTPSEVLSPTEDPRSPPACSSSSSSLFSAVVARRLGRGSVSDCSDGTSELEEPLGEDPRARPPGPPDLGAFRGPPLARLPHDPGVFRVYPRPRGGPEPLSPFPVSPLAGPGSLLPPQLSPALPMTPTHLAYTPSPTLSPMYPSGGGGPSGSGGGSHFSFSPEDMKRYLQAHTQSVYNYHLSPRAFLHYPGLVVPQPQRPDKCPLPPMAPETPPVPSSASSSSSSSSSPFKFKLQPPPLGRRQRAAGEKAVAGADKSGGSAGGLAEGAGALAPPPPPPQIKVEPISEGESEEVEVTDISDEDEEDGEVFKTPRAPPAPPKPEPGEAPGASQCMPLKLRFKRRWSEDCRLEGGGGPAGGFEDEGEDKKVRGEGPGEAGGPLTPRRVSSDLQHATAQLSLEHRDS
Conditions: protein: recombinant; tags: N-terminal GST; dsDNA, one strand shown. The procedure, abridged: as §1

The target of a further assay is T7, ETV3L (Homo sapiens, UniProt Q6ZN32 1-361).
T7 sequence: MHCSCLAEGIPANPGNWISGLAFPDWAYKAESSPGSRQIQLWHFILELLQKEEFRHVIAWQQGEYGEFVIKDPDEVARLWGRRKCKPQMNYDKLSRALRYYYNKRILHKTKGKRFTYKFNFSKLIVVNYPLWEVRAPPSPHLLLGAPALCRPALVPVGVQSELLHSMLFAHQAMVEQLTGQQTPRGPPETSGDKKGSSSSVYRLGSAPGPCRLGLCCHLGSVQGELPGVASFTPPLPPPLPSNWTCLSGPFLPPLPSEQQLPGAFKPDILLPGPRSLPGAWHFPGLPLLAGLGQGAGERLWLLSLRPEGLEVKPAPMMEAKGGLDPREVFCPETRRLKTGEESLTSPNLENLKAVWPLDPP
Conditions: protein: recombinant; tags: N-terminal GST; dsDNA, one strand shown. The method, boiled down:
as §1

The next assay deals with T8, ETS2 (Homo sapiens, UniProt P15036 1-469).
T8 sequence: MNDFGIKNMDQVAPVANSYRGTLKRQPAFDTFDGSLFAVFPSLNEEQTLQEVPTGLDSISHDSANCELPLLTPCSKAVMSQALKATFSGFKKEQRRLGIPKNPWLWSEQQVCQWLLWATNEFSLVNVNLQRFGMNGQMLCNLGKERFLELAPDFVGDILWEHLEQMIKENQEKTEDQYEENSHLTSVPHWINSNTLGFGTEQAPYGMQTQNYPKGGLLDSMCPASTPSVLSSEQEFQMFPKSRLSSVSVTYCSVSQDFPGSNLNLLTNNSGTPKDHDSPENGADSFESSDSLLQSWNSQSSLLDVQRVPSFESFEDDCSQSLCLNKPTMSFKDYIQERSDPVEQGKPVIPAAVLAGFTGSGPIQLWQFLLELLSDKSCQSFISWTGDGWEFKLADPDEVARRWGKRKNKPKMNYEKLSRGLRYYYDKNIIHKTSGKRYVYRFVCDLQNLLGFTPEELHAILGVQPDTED
Conditions: protein: recombinant; tags: N-terminal GST; dsDNA, one strand shown. The procedure, abridged:
as §1

The next assay deals with T9, SPDEF (Homo sapiens, UniProt O95238 1-335).
T9 sequence: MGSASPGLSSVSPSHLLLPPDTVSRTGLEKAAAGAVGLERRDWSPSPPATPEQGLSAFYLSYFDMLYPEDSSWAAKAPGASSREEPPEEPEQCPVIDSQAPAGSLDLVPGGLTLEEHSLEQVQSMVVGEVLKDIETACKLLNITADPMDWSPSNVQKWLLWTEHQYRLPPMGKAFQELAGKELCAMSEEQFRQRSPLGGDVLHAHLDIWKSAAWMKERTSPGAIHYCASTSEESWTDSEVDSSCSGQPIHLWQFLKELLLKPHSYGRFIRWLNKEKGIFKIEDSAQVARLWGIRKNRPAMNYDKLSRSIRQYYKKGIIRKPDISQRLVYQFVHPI
The conditions noted are these: protein: recombinant; tags: N-terminal GST; dsDNA, one strand shown. The method, boiled down: as §1

The target of a further assay is T10, ETV7 (Homo sapiens, UniProt Q9Y603 1-341).
T10 sequence: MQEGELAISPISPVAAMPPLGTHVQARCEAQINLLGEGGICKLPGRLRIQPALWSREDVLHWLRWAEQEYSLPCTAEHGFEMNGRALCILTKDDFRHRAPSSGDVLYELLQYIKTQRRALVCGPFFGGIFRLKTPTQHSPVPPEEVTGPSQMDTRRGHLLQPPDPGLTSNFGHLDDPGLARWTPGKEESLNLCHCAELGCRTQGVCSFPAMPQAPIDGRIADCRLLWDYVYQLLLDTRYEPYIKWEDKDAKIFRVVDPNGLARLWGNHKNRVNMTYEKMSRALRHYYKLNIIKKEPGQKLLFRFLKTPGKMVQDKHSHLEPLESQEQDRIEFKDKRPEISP
The conditions noted are these: protein: recombinant; tags: N-terminal GST; dsDNA, one strand shown. The procedure, abridged:
as §1

The next assay concerns the target T11, ELF5 (Homo sapiens, UniProt Q9UKW6-2 1-255).
T11 sequence: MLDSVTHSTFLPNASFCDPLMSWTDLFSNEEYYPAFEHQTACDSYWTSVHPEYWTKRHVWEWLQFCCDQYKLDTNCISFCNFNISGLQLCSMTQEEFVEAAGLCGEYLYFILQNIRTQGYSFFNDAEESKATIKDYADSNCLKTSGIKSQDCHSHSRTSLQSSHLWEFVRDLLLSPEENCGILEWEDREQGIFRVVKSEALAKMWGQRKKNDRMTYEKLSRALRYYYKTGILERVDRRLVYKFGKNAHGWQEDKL
Conditions: protein: recombinant; tags: N-terminal GST; dsDNA, one strand shown. The procedure, abridged: as §1

For another assay, the target named is T12, ETV3 (Homo sapiens, UniProt P41162-2 1-143).
T12 sequence: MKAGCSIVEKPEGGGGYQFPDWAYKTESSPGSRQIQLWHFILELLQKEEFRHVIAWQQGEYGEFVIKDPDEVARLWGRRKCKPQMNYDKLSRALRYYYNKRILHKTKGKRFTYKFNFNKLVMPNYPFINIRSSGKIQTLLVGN
Conditions: protein: recombinant; tags: N-terminal GST; dsDNA, one strand shown. The method, boiled down:
as §1

Another assay addresses ETV6 (Homo sapiens, UniProt P41212 1-452). Conditions: protein: recombinant; tags: N-terminal GST; dsDNA, one strand shown. The method, boiled down: as §1

ELF4, sequence (Q99607 whole entry): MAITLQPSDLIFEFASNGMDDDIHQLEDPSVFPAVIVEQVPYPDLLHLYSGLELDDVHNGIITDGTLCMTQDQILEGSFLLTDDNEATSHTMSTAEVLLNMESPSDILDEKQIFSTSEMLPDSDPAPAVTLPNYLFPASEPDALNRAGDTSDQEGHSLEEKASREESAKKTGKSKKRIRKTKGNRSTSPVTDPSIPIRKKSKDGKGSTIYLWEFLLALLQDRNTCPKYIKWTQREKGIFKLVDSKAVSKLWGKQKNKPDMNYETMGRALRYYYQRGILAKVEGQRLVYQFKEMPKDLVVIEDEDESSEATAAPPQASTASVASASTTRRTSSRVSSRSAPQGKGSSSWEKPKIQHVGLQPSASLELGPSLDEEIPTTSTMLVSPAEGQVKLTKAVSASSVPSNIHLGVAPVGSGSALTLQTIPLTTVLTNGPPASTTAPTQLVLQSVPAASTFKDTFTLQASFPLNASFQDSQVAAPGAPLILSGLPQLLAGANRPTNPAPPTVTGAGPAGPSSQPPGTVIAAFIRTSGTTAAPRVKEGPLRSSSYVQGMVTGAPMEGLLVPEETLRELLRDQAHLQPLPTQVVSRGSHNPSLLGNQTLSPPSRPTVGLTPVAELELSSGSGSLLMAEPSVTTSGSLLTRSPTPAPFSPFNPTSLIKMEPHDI
ETV6, sequence (P41212 whole entry): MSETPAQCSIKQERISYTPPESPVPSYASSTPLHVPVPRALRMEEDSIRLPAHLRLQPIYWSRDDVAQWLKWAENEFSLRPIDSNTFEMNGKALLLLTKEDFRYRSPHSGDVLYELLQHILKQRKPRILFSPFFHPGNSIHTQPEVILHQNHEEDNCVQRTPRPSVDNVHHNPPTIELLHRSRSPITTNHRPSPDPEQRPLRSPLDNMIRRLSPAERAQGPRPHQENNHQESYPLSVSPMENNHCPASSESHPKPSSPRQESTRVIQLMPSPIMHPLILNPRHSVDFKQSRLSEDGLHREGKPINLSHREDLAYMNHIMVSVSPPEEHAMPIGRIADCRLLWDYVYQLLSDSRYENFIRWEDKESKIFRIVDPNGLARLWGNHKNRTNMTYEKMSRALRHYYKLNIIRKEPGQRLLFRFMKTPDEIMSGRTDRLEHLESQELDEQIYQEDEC
ETV5, sequence (P41161 whole entry): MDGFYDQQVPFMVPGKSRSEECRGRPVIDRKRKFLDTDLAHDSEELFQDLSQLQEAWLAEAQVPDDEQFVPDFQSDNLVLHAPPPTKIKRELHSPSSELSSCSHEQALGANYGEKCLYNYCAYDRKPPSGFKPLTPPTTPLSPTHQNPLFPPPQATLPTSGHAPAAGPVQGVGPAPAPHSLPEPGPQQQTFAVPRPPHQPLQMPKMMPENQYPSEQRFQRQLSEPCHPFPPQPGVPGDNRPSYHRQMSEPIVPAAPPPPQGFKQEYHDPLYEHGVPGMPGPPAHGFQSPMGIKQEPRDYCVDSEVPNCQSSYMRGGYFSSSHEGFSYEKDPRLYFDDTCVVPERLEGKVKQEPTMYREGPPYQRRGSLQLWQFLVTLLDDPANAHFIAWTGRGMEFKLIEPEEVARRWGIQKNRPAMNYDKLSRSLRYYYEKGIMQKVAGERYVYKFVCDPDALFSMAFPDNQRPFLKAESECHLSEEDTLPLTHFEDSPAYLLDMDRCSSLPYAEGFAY
CRX, sequence (O43186 whole entry): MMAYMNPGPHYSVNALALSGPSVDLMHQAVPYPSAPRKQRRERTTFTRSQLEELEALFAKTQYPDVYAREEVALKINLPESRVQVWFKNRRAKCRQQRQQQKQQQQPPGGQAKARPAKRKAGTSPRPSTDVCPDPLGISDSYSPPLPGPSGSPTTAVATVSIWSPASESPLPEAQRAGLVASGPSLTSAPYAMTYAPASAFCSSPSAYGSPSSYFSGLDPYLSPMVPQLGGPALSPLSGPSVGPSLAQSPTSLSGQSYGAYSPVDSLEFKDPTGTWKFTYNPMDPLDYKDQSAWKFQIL
HSF1, sequence (Q00613 whole entry): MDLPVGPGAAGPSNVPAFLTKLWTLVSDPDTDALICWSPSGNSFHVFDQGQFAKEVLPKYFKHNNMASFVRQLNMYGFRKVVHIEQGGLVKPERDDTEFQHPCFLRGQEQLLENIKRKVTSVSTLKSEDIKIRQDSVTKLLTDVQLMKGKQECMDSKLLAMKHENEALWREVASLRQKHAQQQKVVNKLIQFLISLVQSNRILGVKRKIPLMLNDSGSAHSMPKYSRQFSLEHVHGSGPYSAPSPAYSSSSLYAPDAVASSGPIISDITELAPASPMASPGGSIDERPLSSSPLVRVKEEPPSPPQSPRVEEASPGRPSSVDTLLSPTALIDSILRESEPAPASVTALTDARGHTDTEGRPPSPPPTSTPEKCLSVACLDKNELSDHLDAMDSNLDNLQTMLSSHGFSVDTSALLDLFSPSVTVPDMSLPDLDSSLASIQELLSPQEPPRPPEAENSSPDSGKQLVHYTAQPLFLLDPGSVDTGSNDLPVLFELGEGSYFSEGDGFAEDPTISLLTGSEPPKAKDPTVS
ETV1, sequence (P50549 whole entry): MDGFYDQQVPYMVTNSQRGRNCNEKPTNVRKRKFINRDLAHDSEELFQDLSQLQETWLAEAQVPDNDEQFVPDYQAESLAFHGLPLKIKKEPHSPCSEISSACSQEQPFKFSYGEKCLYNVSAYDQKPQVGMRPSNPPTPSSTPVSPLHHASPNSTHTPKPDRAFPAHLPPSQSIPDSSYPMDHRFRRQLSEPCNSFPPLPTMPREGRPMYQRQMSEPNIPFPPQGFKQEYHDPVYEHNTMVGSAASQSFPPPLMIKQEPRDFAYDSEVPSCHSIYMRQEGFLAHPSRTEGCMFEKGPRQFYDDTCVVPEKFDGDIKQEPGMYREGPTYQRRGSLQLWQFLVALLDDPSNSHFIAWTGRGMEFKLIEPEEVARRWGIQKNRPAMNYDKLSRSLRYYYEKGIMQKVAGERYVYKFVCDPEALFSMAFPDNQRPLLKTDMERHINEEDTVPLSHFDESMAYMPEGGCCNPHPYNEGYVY

Regarding CCATAA, the binding signal with FEV was 1.11 fold enrichment (6-mer frequency, TF over GST control); with ETV5, 1.12 fold enrichment (6-mer frequency, TF over GST control); with HSF1 it was 1.29 fold enrichment (6-mer frequency, TF over GST control); with SPIC, 1.33 fold enrichment (6-mer frequency, TF over GST control); with ELF4, 1.19 fold enrichment (6-mer frequency, TF over GST control); with ELK4, 1.11 fold enrichment (6-mer frequency, TF over GST control). The binding signal in the assay with ETV2 is 1.24 fold enrichment (6-mer frequency, TF over GST control); with ELF3, 1.07 fold enrichment (6-mer frequency, TF over GST control); with CRX it was 1.64 fold enrichment (6-mer frequency, TF over GST control); with ETV1, 1.23 fold enrichment (6-mer frequency, TF over GST control); with ERF it was 1.24 fold enrichment (6-mer frequency, TF over GST control); with ETV3L, 1.22 fold enrichment (6-mer frequency, TF over GST control). The binding signal was 1.22 fold enrichment (6-mer frequency, TF over GST control) with ETS2; 1.12 fold enrichment (6-mer frequency, TF over GST control) with SPDEF; 1.15 fold enrichment (6-mer frequency, TF over GST control) with ETV7; 1.1 fold enrichment (6-mer frequency, TF over GST control) with ELF5; 1.25 fold enrichment (6-mer frequency, TF over GST control) in the assay with ETV3; 1.21 fold enrichment (6-mer frequency, TF over GST control) with ETV6.
